The values that follow come from PubChem BioAssay.

Results filed as inconclusive are left out. Calls of active or inactive are those of the source.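 How the source made its calls, unless noted: active means viability at or below 30% in both replicate assays; inconclusive means viability at or below 30% in just one of the two assays; inactive means the rest.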

As a reminder, the viability is a read-out of living cells in per cent, often relative to untreated cells. For orientation: inhibition means the drop in the measured response relative to a control, in per cent.

Experiment [1] can be described thus: reducers of endogenous Her2 protein level, primary screen, SKBR3 breast tumor cells, AlphaScreen, ATP viability (AID 461;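 active means Her2 level under about 52% in both replicate screens, with viability over 70% of control, limit read from the data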;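 on Her2 level: lower value means less Her2 protein in the cells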;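 on viability: percent of carrier control wells set as 100% viability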). To be noted: 18-24 h, measured here: SKBR3 viability, ATP luminescence, at 10 µM. (In general: Bead proximity is the source of the signal in Alpha formats.)
Experiment [2] deals with Receptor tyrosine-protein kinase erbB-2 (Homo sapiens) (UniProt P04626). Described as above. To be noted: 18-24 h, at 10 µM, stronger effect = lower value.
Receptor tyrosine-protein kinase erbB-2 (Homo sapiens), sequence (P04626 whole entry, looked up): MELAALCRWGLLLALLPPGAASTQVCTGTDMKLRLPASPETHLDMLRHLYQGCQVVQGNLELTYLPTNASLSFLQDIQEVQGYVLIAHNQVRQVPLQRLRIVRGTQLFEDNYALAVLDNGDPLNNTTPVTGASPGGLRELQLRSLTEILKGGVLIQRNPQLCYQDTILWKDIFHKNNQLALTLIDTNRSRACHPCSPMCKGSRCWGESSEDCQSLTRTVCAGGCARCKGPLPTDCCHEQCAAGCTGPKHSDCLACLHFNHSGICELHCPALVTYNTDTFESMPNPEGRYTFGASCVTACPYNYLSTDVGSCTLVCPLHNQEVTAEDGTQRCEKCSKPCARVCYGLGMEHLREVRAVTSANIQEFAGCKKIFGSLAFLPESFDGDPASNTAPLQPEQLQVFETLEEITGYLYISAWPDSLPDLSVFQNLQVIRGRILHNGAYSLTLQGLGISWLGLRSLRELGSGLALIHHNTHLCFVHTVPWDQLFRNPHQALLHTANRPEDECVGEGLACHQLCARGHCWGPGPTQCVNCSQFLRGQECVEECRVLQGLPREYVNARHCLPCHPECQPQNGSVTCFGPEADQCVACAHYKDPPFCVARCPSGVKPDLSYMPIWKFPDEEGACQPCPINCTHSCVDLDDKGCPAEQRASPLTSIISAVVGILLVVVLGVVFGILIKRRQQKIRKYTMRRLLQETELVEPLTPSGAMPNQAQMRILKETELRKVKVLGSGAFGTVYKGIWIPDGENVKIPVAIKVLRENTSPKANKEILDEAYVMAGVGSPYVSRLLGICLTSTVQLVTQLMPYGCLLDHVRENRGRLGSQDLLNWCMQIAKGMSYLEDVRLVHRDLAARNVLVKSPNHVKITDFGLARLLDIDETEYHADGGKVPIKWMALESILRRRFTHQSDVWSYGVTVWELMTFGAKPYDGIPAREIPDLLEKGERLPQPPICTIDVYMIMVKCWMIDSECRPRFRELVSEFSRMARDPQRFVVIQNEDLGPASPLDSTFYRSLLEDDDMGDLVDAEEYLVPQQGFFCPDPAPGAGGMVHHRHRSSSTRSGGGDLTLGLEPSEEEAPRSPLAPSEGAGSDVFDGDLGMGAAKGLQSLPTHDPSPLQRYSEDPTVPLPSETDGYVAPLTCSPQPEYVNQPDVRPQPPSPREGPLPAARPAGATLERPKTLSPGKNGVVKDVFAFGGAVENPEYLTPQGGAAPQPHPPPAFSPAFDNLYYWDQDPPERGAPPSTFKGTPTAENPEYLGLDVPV
Experiment [3] can be described thus: SK-BR-3 cell growth inhibitors, pilot screen, 24 h, human (AID 572;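 active means viability at or below 10% of carrier control in both of two separate runs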;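 further: compound exposure lasted between 18 and 24 h rather than exactly 24 h; 100% = carrier-treated control wells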). The conditions noted are these: SK-BR-3 viability, CellTiter-Glo luminescence, at 10 µM, stronger effect = lower value. Background: Cellular ATP, detected with luciferase, serves as a proxy for viable cell number.
Experiment [4] can be described thus: HUVEC growth inhibition – cell-based, human, primary screen (AID 575).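 Further: 100% = median of untreated cell wells with 0.1% DMSO on each plate.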 To be noted: HUVEC proliferation, CellTiter-Glo luminescence, 72 h; at 10 µM; stronger effect = lower value.
Experiment [5] can be described thus: growth inhibitors of H69AR lung tumor, primary screen, human, duplicate replicates (AID 580;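 active means viability at or under a set limit in both replicates, limit being median viability minus 3 SD, cut at about 48% in these data, passing the limit was not always enough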;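 further: 100% = mean luminescence of untreated wells and 0% = no signal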). To be noted: H69AR lung tumor cells viability, ATP luminescence, 72 h; at 10 µM; stronger effect = lower value.
Experiment [6] in a line: reversal of MRP1-mediated doxorubicin resistance, pilot screen, H69AR cells, doxorubicin co-treatment (AID 601;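 active means viability loss from added drug above about 55%, and viability with drug at most 40%, in both replicates, limit read from the data, passing the limit was not always enough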). The conditions noted are these: CellTiter-Glo, 72 h, at 10 µM; for differential viability (reversal): stronger effect = higher value.
Experiment [7] can be described thus: 384-well plate pilot, post-Golgi transport modulator project, inhibition of yeast transport mutant growth (AID 636; in the data active means inhibition above about 31%). The conditions noted are these: absorbance 615 nm, about 18 h, stronger effect = higher value.
Experiment [8] can be described thus: growth suppression of yeast trafficking mutant, preliminary HTS, modulators of trafficking downstream of Golgi apparatus project, 1536-format plate, OD 615 nm (AID 637; in the data active means inhibition above about 30%). To be noted: yeast transport mutant growth, absorbance 615 nm, 18 h; stronger effect = higher value.
The nature of experiment [9]: OD615 S. cerevisiae growth inhibition, permissive medium, pilot counter-assay, permissive growth control for S. cerevisiae lifespan shortening project (AID 705;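 active means growth inhibition above 25% in both replicates, a cutoff set 3 SD above the mean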). The conditions noted are these: OD615, 24 h, at 10 µM, stronger effect = higher value.
Experiment [10] in a line: Restrictive medium S. cerevisiae growth inhibition, OD615, pilot screen of yeast lifespan reduction project, restrictive growth control (AID 706;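 active means growth inhibition above a set limit, 3 SD over mean compound inhibition, in both replicates, cut at about 43% in these data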;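 further: modified DeaD lifespan yeast strain shifted to restrictive glucose medium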). To be noted: OD615, 48 h, at 10 µM, stronger effect = higher value.
Experiment [11] is described as follows: viability gain of MRP-1-high H69AR cells under doxorubicin, pilot screen, MRP-1 activator project, CellTiter-Glo, duplicate (AID 807;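 active means viability increase at or above a cutoff of the median across tested compounds plus 3 SD, cut at about 8.5% in these data, passing the limit was not always enough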;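 further: compound pretreatment 18-22 h then 72 h combined with doxorubicin; 0% = doxorubicin alone and 100% = vehicle without doxorubicin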). The conditions noted are these: H69AR viability with doxorubicin, CellTiter-Glo luminescence; at 10 µM; stronger effect = higher value.
Experiment [12] in a line: growth suppression of beta-catenin knockout HCT116, pilot screen, human colon tumor cells (AID 823;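 active means cell viability at or below a set limit in both duplicate runs, the limit being the all-compound median minus 4 SD, cut at about 23% in these data, passing the limit was not always enough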;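 further: 0% = wells killed by 20 µM Hyamine and 100% = untreated DMSO cell wells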). The conditions noted are these: CellTiter-Glo, 60 h, at 10 µM, stronger effect = lower value.
Experiment [13] can be described thus: growth suppression of PTEN-deleted HCT116, pilot screen, cell-based, HCT116 clonal line, CellTiter-Glo (AID 824;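 active means viability at or below 27.92% in each of two runs, the all-compound median minus 4 SD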;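 further: 0% = 20 µM Hyamine control and 100% = vehicle cell control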). The conditions noted are these: 60 h, at 10 µM, stronger effect = lower value.
Experiment [14] is described as follows: inhibitors of the yeast RAM network, pilot screen, dse1pr::URA3 reporter, 5-FOA selection (AID 869;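 active means inhibition over a set limit, the all-compound mean plus 3 SD, in both replicate runs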;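 further: 0% = DMSO wells with no growth and 100% = 10 µM 1-NA-PP1 with full growth; RAM network block rescues cells from 5-FOA so hits raise OD615 growth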). The conditions noted are these: S. cerevisiae dse1pr::URA3 5-FOA growth, OD615, 2 d; at 10 µM; stronger effect = higher value; strain carries analog-sensitive mutant Cbk1 kinase.
A short description of experiment [15]: RAM signaling pathway blockade in yeast – S. cerevisiae, Pdr1DBD-CYC8 efflux-inhibited sensitized strain, primary screen (AID 1298;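 active means RAM network inhibition above 8.4% in each of two replicates, 3 SD over the compound average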;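 further: 0% = DMSO untreated cells without growth and 100% = 10 µM 1-NA-PP1 full growth; higher means more yeast growth rescued from 5-FOA killing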). The conditions noted are these: S. cerevisiae cbk1-as DSE1-URA3 strain, 5-FOA growth OD615, 2 d; at 50 µM; stronger effect = higher value.
Where [16] appears, read: H69AR cells + 2 uM doxorubicin, measured here: viability with 2 uM doxorubicin, stronger effect = lower value.
Where [17] appears, read: H69AR cells, compound alone cytotoxicity.

On to `CC1CCc2nn(CC(=O)Nc3ccc(F)cc3F)cc2C1` (stereo not given), for which the viability in experiment [1] was 108%; in experiment [3], 108% (inactive); in [4], 100% (inactive); in experiment [5], 104% (inactive); in experiment [6] (setting [16]), 89.5%; in experiment [6] (setting [17]), 104%. In addition, the viability in [12] is 97.8% (inactive); in [13] it was 98.3% (inactive). Further, the Her2 level in experiment [2] is 97.5% (inactive). The differential viability (reversal) in [6] (H69AR cells + 2 uM doxorubicin) was 14.7% (inactive). The inhibition in experiment [7] is -0.93% (inactive); in experiment [8], -6.72% (inactive); in [14], 2.21% (inactive). Further, the values for the growth inhibition in [9] and in experiment [10] were -2.97% (inactive) and -12.2% (inactive), respectively. For the same compound, the viability increase in experiment [11] is 1.3% (inactive). Moreover, the RAM network inhibition in experiment [15] was -0.77% (inactive).

`Cc1ccccc1-c1nc(CN2CCC(C(=O)N3CCC(C(N)=O)CC3)CC2)c(C)o1`: the viability in experiment [1] is 108%; in experiment [3] it was 108% (inactive); in experiment [4] it was 105% (inactive); in experiment [5] it was 89.5% (inactive); in experiment [6] (setting [16]), 84.7%; in experiment [6] (setting [17]) it was 89.5%. For the same compound, the viability was 92.8% (inactive) in [12] and 99.2% (inactive) in [13]. Besides, the Her2 level in [2] is 104% (inactive). The differential viability (reversal) in experiment [6] (H69AR cells + 2 uM doxorubicin) was 4.8% (inactive). The figures for the inhibition in experiment [7], in [8] and in experiment [14] were -5.73% (inactive), 4.67% (inactive) and 1.07% (inactive), respectively. For the same compound, the growth inhibition was -8.16% (inactive) in experiment [9] and 3.29% (inactive) in experiment [10]. Moreover, in [11], the viability increase was -2.4% (inactive). The RAM network inhibition in experiment [15] was 2.99% (inactive).

In the case of `COc1cccc2cc(C(=O)OC3CCN(C)CC3)c(=O)oc12`, the viability in experiment [1] was 96%; in experiment [3] it was 96% (inactive); in [4], 94.7% (inactive); in experiment [5], 105% (inactive); in experiment [6] (setting [16]), 86.5%; in experiment [6] (setting [17]), 105%. Also, the viability is 104% (inactive) in experiment [12] and 107% (inactive) in [13]. Also, in experiment [2], the Her2 level is 103% (inactive). The differential viability (reversal) in [6] (H69AR cells + 2 uM doxorubicin) was 18.2% (inactive). The figures for the inhibition in experiment [7], in experiment [8] and in [14] were -3.08% (inactive), 0.67% (inactive) and -0.245% (inactive), respectively. Besides, the growth inhibition in [9] was -7.33% (inactive); in [10] it was -8.68% (inactive). Besides, in [11], the viability increase is -3.68% (inactive). The RAM network inhibition in experiment [15] is 2.9% (inactive).

For `CCOC(=O)N1CCC(NC(=O)c2ccc3c(c2)N(CC)CCS3)CC1`, the viability in [1] is 94.5%; in [3] it was 94.5% (inactive); in experiment [4], 100% (inactive); in [5] it was 74.2% (inactive); in experiment [6] (setting [16]), 79.6%; in [6] (setting [17]) it was 74.2%. Besides, the viability in experiment [12] is 98.2% (inactive); in [13] it was 97% (inactive). The Her2 level in experiment [2] was 91.5% (inactive). The differential viability (reversal) in [6] (H69AR cells + 2 uM doxorubicin) was -5.34% (inactive). Further, the inhibition is -6.93% (inactive) in experiment [7], -0.33% (inactive) in experiment [8] and 3.51% (inactive) in experiment [14]. Further, the values for the growth inhibition in experiment [9] and in [10] were -10.9% (inactive) and -0.105% (inactive), respectively. In addition, the viability increase in experiment [11] was -3.08% (inactive). Also, the RAM network inhibition in experiment [15] is 2.26% (inactive).

For `CCCCc1cc2c(c(NC(C)=O)n1)c(=O)oc1ccccc12`, the viability was 112% in experiment [1]; 112% (inactive) in [3]; 80.6% (inactive) in experiment [4]; 77.9% (inactive) in experiment [5]; 86.2% in [6] (setting [16]); 77.9% in experiment [6] (setting [17]). The viability was 94.8% (inactive) in experiment [12] and 87.8% (inactive) in experiment [13]. Moreover, the Her2 level in experiment [2] was 99% (inactive). For the same compound, the differential viability (reversal) in experiment [6] (H69AR cells + 2 uM doxorubicin) is -8.33% (inactive). The inhibition is -3.47% (inactive) in experiment [7], -4% (inactive) in [8] and 1.68% (inactive) in experiment [14]. The growth inhibition was -9.7% (inactive) in [9] and -4.55% (inactive) in experiment [10]. The viability increase in [11] is -4.33% (inactive). Further, in [15], the RAM network inhibition is 3.84% (inactive).
